AGP1-GFP MLPCN = yeast TOR pathway AGP1-GFP modulation. S. cerevisiae AGP1-GFP multiplex flow cytometry, 3 h; GFP as percent of DMSO wells. 0.02% of 320,000 active. GFP response vs DMSO, % at 10 µM. AID 2066;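 active = GFP response relative to DMSO above a set limit, near screen average plus 3 SD, cut at about 150% in these data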;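 note: median GFP channel fluorescence of the gated AGP1 strain per well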
MEP2 TOR yeast = modulators of TOR pathway MEP2-GFP in S. cerevisiae; S. cerevisiae MEP2-GFP strain, flow cytometry GFP, 3 h; 100% = DMSO control level; GFP response vs DMSO, % at 10 µM; 0.51% of 330,000 active; AID 2016;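 active = GFP response versus DMSO above a set limit, roughly screen mean plus 3 SD, cut at about 180% in these data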;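 note: median GFP fluorescence of the barcode-gated MEP2-GFP cells per well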
RPL19A-GFP yeast = modulators of TOR pathway RPL19A-GFP in S. cerevisiae; S. cerevisiae RPL19A-GFP strain, flow cytometry, 3 h; stronger effect = lower value; percent response vs DMSO, % at 10 µM; 0.3% of 330,000 active; AID 2025;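 active = percent response vs DMSO below 50%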;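 note: median channel GFP fluorescence of the barcoded RPL19A-GFP strain; ratio of sample median GFP to plate DMSO average so 100% = DMSO; lower means less RPL19A-GFP as with rapamycin TOR inhibition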
CIT2-GFP yeast = yeast TOR pathway CIT2-GFP modulation; AID 2029; S. cerevisiae CIT2-GFP strain, flow cytometry, 3 h; 100 means same as DMSO wells; 0.065% of 320,000 active; GFP response vs DMSO, % at 10 µM;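 active = GFP response relative to DMSO above a set limit, near the screen mean plus 3 SD, cut at about 150% in these data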;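 note: ratio of well median GFP fluorescence to mean of DMSO wells on the plate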
LAP4-GFP MLPCN = yeast TOR pathway LAP4-GFP modulation; S. cerevisiae LAP4-GFP multiplex, flow cytometry GFP, 3 h; median GFP as percent of DMSO wells; GFP response vs DMSO, % at 10 µM; 0.34% of 320,000 active; AID 2023;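 active = GFP response vs DMSO above a set limit, about the screen mean plus 3 SD, cut at about 150% in these data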
Efflux pump mplx = blocks antifungal efflux pumps in multiplex yeast assay; S. cerevisiae Candida pump triplex, Nile Red efflux; inhibition, % at 10 µM; 0.44% of 330,000 active;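 active = plate passing quality check with inhibition over a set limit, or well fluorescence over plate mean plus 4 SD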;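 note: Nile Red retained in pooled yeast measured as flow cytometry median fluorescence; 0% = buffer negative control and 100% = Enniatin B positive control; higher means more Nile Red kept so more efflux inhibition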
Cmpd fluor yeast = flagged as fluorescent in efflux inhibitor counter-screen; shares compounds with Efflux pump mplx; S. cerevisiae AD/pABC3, compound fluorescence, flow cytometry; fluorescence ratio to DMSO, % at 10 µM; 4% of 1,700 active; AID 588517;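 active = fluorescence ratio to DMSO above its plate's cutoff, the plate mean ratio plus 5 SD, cut at about 210% in these data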;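 note: unstained yeast with no Nile Red so the signal is compound autofluorescence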
CaMdr1 efflux inh = inhibitors of Candida albicans Mdr1 efflux pump | shares compounds with Efflux pump mplx | S. cerevisiae AD/CaMDR1, Nile Red efflux, flow cytometry | AID 588518 | inhibition, % at 10 µM | 1% of 1,700 active; in the data active = inhibition above about 26%;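 note: 0% = DMSO vehicle and 100% = reference inhibitor; higher means more Nile Red retained so more efflux inhibition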
Cdr2 pump inh = blocks the Candida albicans Cdr2 efflux pump in yeast. shares compounds with Efflux pump mplx. 4% of 1,700 active. Nile Red retention ratio vs DMSO, % at 10 µM. AID 588520. S. cerevisiae AD/CaCDR2, Nile Red retention, flow cytometry; in the data active = Nile Red retention ratio vs DMSO above about 190%;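 note: higher ratio means more blocking of Cdr2 efflux of the dye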
CaCdr1 efflux inh = blocks the Candida albicans Cdr1 efflux pump in yeast; shares compounds with Efflux pump mplx; AID 588522; 1% of 1,700 active; S. cerevisiae AD/CaCDR1, Nile Red efflux, flow cytometry; inhibition, % at 10 µM;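 active = inhibition above the screen-wide mean plus twice its standard deviation, cut at about 32% in these data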
* marks the source's active call; other numbers are inactive results; x = no result given. An excerpt weighted towards active compounds, which were near 1.3% of everything screened.

SMILES | AGP1-GFP MLPCN | MEP2 TOR yeast | RPL19A-GFP yeast | CIT2-GFP yeast | LAP4-GFP MLPCN | Efflux pump mplx | Cmpd fluor yeast | CaMdr1 efflux inh | Cdr2 pump inh | CaCdr1 efflux inh
Cc1ccc(Oc2nc3c(C)cccn3c(=O)c2/C=C(\C#N)C(N)=O)cc1 | 109.5 | 85.6 | 93.7 | 108.1 | 101.1 | -0.1 | x | x | x | x
CCOc1ccc(OCC(=O)c2c(O)c3ccccc3oc2=O)cc1 | 96.0 | 93.8 | 106.0 | 85.6 | 98.0 | 0.3 | x | x | x | x
CC(=O)c1cccc(S(=O)(=O)N2CCn3cccc3C2C)c1 (configuration not stated) | 105.9 | 103.0 | 101.3 | 97.2 | 101.6 | 0.0 | x | x | x | x
COc1ccc(NC(=O)CSc2nc3[nH]c(=O)cc(O)c3s2)c(OC)c1 | 96.2 | 93.9 | 97.2 | 98.6 | 91.5 | 0.0 | x | x | x | x
Cc1ccc(CCNC(=O)CCCn2nc(C)c3c(C)n(-c4ccc(C)cc4)nc3c2=O)cc1 | 107.3 | 111.9 | 106.3 | 105.9 | 98.5 | -0.5 | 223.7 | 0.5 | 103.9 | 0.4
Oc1nc(-c2ccc(Cl)cc2)n2ccncc12 | 103.7 | 94.6 | 94.7 | 95.1 | 99.7 | -0.1 | x | x | x | x
O=C(COC(=O)c1ccc(Cl)nc1)NNC(=O)c1ccc(Cl)cc1 | 92.6 | 100.2 | 91.7 | 95.8 | 89.1 | 0.0 | x | x | x | x
N#C/C(=C/c1ccc(CNC(=O)C(=O)Nc2cc(Cl)cc(Cl)c2)o1)C(=O)NCc1cccnc1 | 88.9 | 94.7 | 97.1 | 90.3 | 88.3 | 8.2* | 105.0 | 0.1 | 109.9 | -0.1
C=C(C)C(O)CC/C(C)=C/Cc1c(O)ccc(C(=O)/C=C/c2ccc(O)cc2)c1O (configuration not stated) | 102.9 | 94.8 | 97.7 | 95.2 | 100.3 | 0.2 | x | x | x | x
Cc1ccc(NC(=O)c2cccc(S(=O)(=O)N(C)c3ccccc3)c2)cc1S(=O)(=O)N1CCOCC1 | 96.1 | 98.7 | 97.2 | 101.9 | 94.3 | 8.0* | 106.7 | -0.1 | 103.6 | 0.1
C/C(=N\Nc1cc(N2CCOCC2)ncn1)c1ccc(O)cc1 | 98.6 | 108.3 | 103.3 | 102.6 | 99.6 | 0.1 | x | x | x | x
N#Cc1cc(C(=O)c2cc(F)ccc2O)cn(-c2nccs2)c1=O | 83.2 | 107.8 | 110.2 | 100.3 | 78.2 | 6.7* | 210.1* | 2.3 | 95.1 | 1.4
CC[C@]12c3[nH]c4cc(-c5ccco5)ccc4c3CCN1C(=O)[C@@H](CC(=O)NCCCOC)C[C@@H]2C(=O)N1CCN(C(=O)c2ccco2)CC1 | x | x | x | x | x | 0.7 | x | x | x | x
COc1cccc(NC(=O)Cn2c(=O)n(-c3ccccc3)c(=O)c3sccc32)c1 | 98.8 | 98.9 | 97.8 | 101.0 | 96.7 | -0.1 | x | x | x | x
Cc1nc(Nc2ccc(Cl)cc2)c(C#N)c(=O)[nH]1 | 102.1 | 114.7 | 105.5 | 103.5 | 102.8 | 0.0 | x | x | x | x
O=C(c1cncc(Br)c1)N1CCN(S(=O)(=O)c2ccccc2C(F)(F)F)CC1 | 101.7 | 111.1 | 109.1 | 107.7 | 111.8 | 0.0 | x | x | x | x
COC(=O)Cn1c(CN2CCOCC2)nc2c1c(=O)[nH]c(=O)n2C | 100.3 | 104.3 | 102.5 | 96.1 | 104.4 | 1.2* | 108.3 | 0.0 | 103.6 | 0.1
O=C(NCc1ccccn1)C(=O)NCC1OCCN1C(=O)c1ccc(Cl)cc1 (configuration not stated) | 89.1 | 95.1 | 93.9 | 101.0 | 83.1 | -2.8 | x | x | x | x
CCc1ccc(NC(=O)C(CC)Sc2nc3ccsc3c(=O)n2CCC(=O)O)cc1 (configuration not stated) | 109.8 | 109.5 | 104.5 | 106.3 | 100.2 | -0.1 | x | x | x | x
Nc1cc2c(cc1C(=O)c1cccc(Br)c1)OCCO2 | 100.2 | 106.3 | 103.9 | 109.8 | 101.1 | 0.6* | 100.2 | -0.3 | 103.6 | 0.2
O=C(O)CCN=CC1=C(O)CC(c2ccccc2)CC1=O (configuration not stated) | 107.7 | 102.9 | 104.6 | 109.5 | 102.0 | 0.3 | x | x | x | x
CCOc1ccc2nc(NC(=O)CCn3cccc3)sc2c1 | 98.1 | 100.7 | 98.7 | 91.1 | 100.3 | 1.0* | 111.1 | 0.1 | 95.6 | -0.1
CCOC(=O)N1CCN(C(=O)COc2cccc3c2CCN(Cc2ccccc2F)C3=O)CC1 | 93.8 | 96.0 | 105.4 | 97.8 | 89.9 | 2.7* | 112.7 | -0.1 | 106.0 | -0.1
CCCN(CCC)CCNS(=O)(=O)c1ccc2c(c1)CCN2C(=O)C1CCC1 | 99.4 | 99.6 | 96.4 | 104.5 | 101.3 | -0.1 | 106.8 | 0.1 | 99.6 | 0.1
Cc1[nH]oc(=O)c1N=Nc1ccc2[nH]c(=O)[nH]c2c1 | 105.1 | 90.2 | 93.4 | 93.0 | 111.5 | 0.0 | x | x | x | x
SMILES | AGP1-GFP MLPCN | MEP2 TOR yeast | RPL19A-GFP yeast | CIT2-GFP yeast | LAP4-GFP MLPCN | Efflux pump mplx | Cmpd fluor yeast | CaMdr1 efflux inh | Cdr2 pump inh | CaCdr1 efflux inh
Cc1c(NC(=O)CN2CCN(c3ccccc3)CC2)c(=O)n(-c2ccccc2)n1C | x | 94.0 | 90.2 | 103.2 | 103.1 | 0.0 | x | x | x | x
CCCCN=C(NNc1ccc(Br)cc1)C(=O)OCC | 87.2 | 100.8 | 104.8 | 104.6 | 94.8 | 16.6* | 100.0 | -0.2 | 104.2 | 0.1
O=C(Nc1ccccc1C(=O)NCCCN1CCOCC1)c1ccc(Cl)cc1 | 95.9 | 92.3 | 97.4 | 93.2 | 96.5 | 0.1 | x | x | x | x
Cc1ccc(C(C(=O)NC2CCCC2)N(Cc2ccco2)C(=O)CCC(=O)Nc2cc(C)on2)cc1 (configuration not stated) | 97.8 | 105.4 | 96.3 | 81.8 | 94.4 | 0.0 | 86.5 | 0.1 | 95.4 | -0.2
CC(C)c1ccc(Nc2ccc(C(=O)O)cc2[N+](=O)[O-])cc1 | 89.8 | 108.2 | 97.2 | 88.6 | 110.3 | -0.1 | x | x | x | x
Cc1c(NC(=O)Cn2cc([N+](=O)[O-])cn2)c(=O)n(-c2ccccc2)n1C | 89.1 | 90.1 | 92.5 | 93.2 | 89.2 | 0.1 | x | x | x | x
CCOC(=O)c1c(C)[nH]c(C)c1C(=O)COC(=O)/C=C/c1ccc(Cl)cc1 | 103.6 | 106.2 | 97.6 | 86.4 | 107.0 | 8.3* | 101.8 | -0.3 | 101.5 | -0.3
O=C(O)c1cccc(N2C(=O)c3cc([N+](=O)[O-])cc4cc([N+](=O)[O-])cc(c34)C2=O)c1 | 103.0 | 120.5 | 110.5 | 109.0 | 110.4 | 0.1 | x | x | x | x
Fc1ccc(-c2csc3[n+]2CCS3)cc1 | 105.0 | 109.3 | 106.1 | 108.2 | 108.1 | 3.0* | 90.5 | -0.3 | 88.8 | -0.3

Screening data (PubChem BioAssay)
